Experimental findings from PubChem BioAssay (Tox21) are described below.

A short description of test [1]: cAMP Responsive Elements (CRE) small molecule antagonists, cell-based qHTS assay: qHTS cell viability counter screen (AID 2060913). Further: nearly all actives have a fitted effect of over 40% in size. Further: potency means the concentration at half of the fitted maximal effect. As to conditions: CRE-bla HEK293T viability, CellTiter-Glo luminescence, 5 h; series mostly up to 92.4 µM. A digest of the protocol: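 CRE-bla HEK293T cells (2,000/well, 18 h) given compound plus NKH477 0.25 uM final for 3 h at 37C; viability counter-screen by CellTiter-Glo luminescence in same wells after 30 min.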

Test [2] is described as follows: cAMP Responsive Elements (CRE) small molecule agonists, cell-based qHTS assay: qHTS cell viability counter screen (AID 2060914). Further: nearly all actives have a fitted effect of over 50% in size. The note with it: CRE-bla HEK293T viability, CellTiter-Glo luminescence, 5 h; series mostly up to 92.4 µM. The gist of the method: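 Cytotoxicity was measured as ATP luminescence (CellTiter-Glo, 30 min at room temperature) in the same wells as the CRE-bla FRET read-out. HEK293T CRE-bla cells had 3 h compound exposure at 37C/5% CO2.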

Molecules are shown by their SMILES. Records with an inconclusive call do not appear. Values without a mark were called inactive. The source made the active and inactive calls. The call rests on the fitted dose curve; in most records, active means well fitted cell-killing curve with a large enough effect in the repeat runs; inconclusive means weak or mixed curves, or effect the other way; inactive means flat fitted curve, though single readings scatter.
On the % scale 0 is the no-effect control and ±100 the full control effect.

For the molecule `CCN1CCCC1CNC(=O)c1cc(S(N)(=O)=O)ccc1OC` (configuration not stated), the Potency entry in test [1] and in test [2] was “inactive” throughout.
As to `CCc1cccc(CC)c1N`, the Potency result in test [1] and in test [2] was “inactive” each time.
On to `Cc1cc(O)ccc1O`, for which the Potency result in test [1] and in test [2] was “inactive” each time.
For the molecule `CN(C)CC[C@@H](c1ccc(Cl)cc1)c1ccccn1`, the Potency entry in test [1] and in test [2] was “inactive” each time.
As for `CC(=O)Nc1ccc(/C=N/NC(N)=S)cc1`, the Potency result in test [1] and in test [2] was “inactive” each time.
`COc1cccc(OC)c1`: the Potency entry in test [1] and in test [2] was “inactive” each time.
For `COC(=O)C(C)(C)C`, the Potency result in test [1] and in test [2] was “inactive” in each case.
On to `CC1CCCNC1` (configuration not stated), for which the Potency entry in test [1] and in test [2] was “inactive” in each case.
Take `CCn1cc(C(=O)O)c(=O)c2cnc(N3CCNCC3)nc21`: the Potency result in test [1] and in test [2] was “inactive” in each case.
Regarding `O=C(OCC(O)CO)c1ccccc1Nc1ccnc2cc(Cl)ccc12` (configuration not stated), the Potency result in test [1] and in test [2] was “inactive” each time.
Take `CN1C(C(=O)Nc2ccccn2)=C(O)c2ccccc2S1(=O)=O`: the Potency entry in test [1] and in test [2] was “inactive” in each case.
For the molecule `CCOc1ccc(C(=O)OCCN(CC)CC)cc1`, the Potency entry in test [1] and in test [2] was “inactive” in each case.
`Nc1ccccc1S(=O)(=O)c1ccccc1`: the Potency result in test [1] and in test [2] was “inactive” in each case.
As for `Cc1c(-c2ccccc2)oc2c(C(=O)OCCN3CCCCC3)cccc2c1=O`, the Potency result in test [1] and in test [2] was “inactive” in each case.
As for `CCCCCCCCCCCCCCCCCBr`, the viability change, negative = cytotoxic in test [1] was 1.85% [at 18.9 µM]. For the same molecule, the activity change, negative = cytotoxicity in test [2] was 1.37% [at 18.9 µM].
As to `Cc1ccccc1S(N)(=O)=O`, the Potency result in test [1] and in test [2] was “inactive” throughout.
Consider `Cc1cc(O)c2c(c1)C(=O)c1cc(O)cc(O)c1C2=O`, for which the Potency result in test [1] and in test [2] was “inactive” each time.
For the molecule `Cc1cc(C)n(CO)n1`, the Potency result in test [1] and in test [2] was “inactive” each time.
On to `C=C(CC(=O)O)C(=O)O`, for which the Potency result in test [1] and in test [2] was “inactive” each time.
For `CCn1ccc(NS(=O)(=O)c2ccc(N)cc2)nc1=O`, the Potency result in test [1] and in test [2] was “inactive” in each case.
Regarding `CCC(Cl)CC(Cl)C(Cl)C(Cl)C(Cl)C(C)Cl` (configuration not stated), the viability change, negative = cytotoxic in test [1] is -10.4% [at 18.9 µM]. Besides, in test [2], the activity change, negative = cytotoxicity was -0.221% [at 18.9 µM].
Turning to `O=[N+]([O-])c1cccc(S(=O)(=O)NCCNS(=O)(=O)c2cccc([N+](=O)[O-])c2)c1`, the Potency entry in test [1] and in test [2] was “inactive” in each case.
Regarding `CCO[Si](CCCS)(OCC)OCC`, the Potency result in test [1] and in test [2] was “inactive” each time.
In the case of `O=c1[nH]c(=O)n([C@H]2C[C@H](O)[C@@H](CO)O2)cc1C(F)(F)F`, the Potency result in test [1] and in test [2] was “inactive” throughout.
`CC[C@@H]1C[C@H](N(Cc2cc(C(F)(F)F)cc(C(F)(F)F)c2)C(C)=O)c2cc(C(F)(F)F)ccc2N1C(=O)OC(C)C`: the Potency entry in test [1] and in test [2] was “inactive” in each case.
In the case of `O=C(Nc1cccc2c(=O)cc(-c3nn[nH]n3)oc12)c1ccc(OCCCCc2ccccc2)cc1`, the Potency entry in test [1] and in test [2] was “inactive” each time.
As to `OC1(c2ccccc2)CCNCC1`, the Potency entry in test [1] and in test [2] was “inactive” throughout.
As to `C=C(C)c1ccccc1`, the Potency result in test [1] and in test [2] was “inactive” throughout.
Regarding `COc1ccc(Cc2cnc(N)nc2N)cc1OC`, the Potency entry in test [1] and in test [2] was “inactive” in each case.
As to `CC(C)(O)C(=O)O`, the Potency result in test [1] and in test [2] was “inactive” throughout.
As to `CC(C)(O)C(=O)c1ccccc1`, the Potency entry in test [1] and in test [2] was “inactive” each time.
With `COC(=O)C1=C(C)NC(COC(N)=O)=C(C(=O)OC(C)C)C1c1cccc(Cl)c1Cl` (configuration not stated), the Potency result in test [1] and in test [2] was “inactive” in each case.
For `CCCCCCS`, the Potency entry in test [1] and in test [2] was “inactive” in each case.
Regarding `Cc1nnc(NS(=O)(=O)c2ccc(N)cc2)s1`, the Potency entry in test [1] and in test [2] was “inactive” each time.
With `C[C@@H]1C[C@H]2O[C@@]3(O[C@@H]2C(C)(C)O)[C@H](O)[C@@]2(C)[C@@H]4CC[C@H]5C(C)(C)[C@@H](O[C@@H]6OC[C@@H](O)[C@H](O)[C@H]6O)CC[C@@]56C[C@@]46CC[C@]2(C)[C@@H]13`, the Potency result in test [1] and in test [2] was “inactive” in each case.
Consider `CC(C)[C@H]1CC[C@H](C)C[C@@H]1O`, for which the Potency entry in test [1] and in test [2] was “inactive” each time.
Take `CCO[Si](CCC#N)(OCC)OCC`: the Potency entry in test [1] and in test [2] was “inactive” throughout.
`CCC(C)O` (configuration not stated): the Potency result in test [1] and in test [2] was “inactive” in each case.
For the molecule `CCN(CC)c1ccc(C=O)cc1`, the Potency result in test [1] and in test [2] was “inactive” throughout.
Regarding `CCCCCCCCC(CO)CCCCCC` (configuration not stated), the Potency entry in test [1] and in test [2] was “inactive” throughout.
`NCCCCCCN`: the Potency result in test [1] and in test [2] was “inactive” in each case.
Consider `CCCC(=O)OC/C=C(\C)CCC=C(C)C`, for which the Potency entry in test [1] and in test [2] was “inactive” each time.
Consider `Clc1ccc(Nc2nnc(Cc3ccncc3)c3ccccc23)cc1`, for which the Potency entry in test [1] and in test [2] was “inactive” each time.
Take `Oc1cc(Cl)cc(Cl)c1Cl`: the Potency in test [1] was 55.8 µM (active). In addition, the Potency result in test [2] is “inactive”.
Taken in the same sequence, the figures for `C=C(C)CNCC` were “inactive” and “inactive”.
Consider `C/C=C/c1ccc(OCC)c(O)c1`, for which the Potency entry in test [1] and in test [2] was “inactive” in each case.
Turning to `OC[C@H]1O[C@@](CO)(O[C@H]2O[C@H](CO)[C@@H](O)[C@H](O)[C@H]2O)[C@@H](O)[C@@H]1O`, the Potency result in test [1] and in test [2] was “inactive” in each case.
`CCCCOCCOCCOCCCC`: the Potency result in test [1] and in test [2] was “inactive” each time.
Turning to `CC(=O)c1c(C)c([N+](=O)[O-])c(C(C)(C)C)c([N+](=O)[O-])c1C`, the Potency result in test [1] and in test [2] was “inactive” in each case.
For the molecule `CC(=O)Nc1ccc(N=Nc2cc(C)ccc2O)cc1`, the Potency entry in test [1] and in test [2] was “inactive” each time.
As for `CN=C(N)NC(=O)Nc1c(C)cccc1C`, the Potency entry in test [1] and in test [2] was “inactive” in each case.
`OCC#CCO`: the Potency entry in test [1] and in test [2] was “inactive” each time.
For the molecule `CCOc1ccc(NC(=O)CC(C)=O)cc1`, the Potency entry in test [1] and in test [2] was “inactive” in each case.
On to `Cc1cccc(C)c1NC(=O)CN1CCCCCC1`, for which the Potency result in test [1] and in test [2] was “inactive” in each case.
Consider `Oc1c(Cl)cc(Cl)c(Cl)c1Cl`, for which the Potency result in test [1] and in test [2] was “inactive” each time.
As for `C/C=C/CO`, the Potency result in test [1] and in test [2] was “inactive” each time.
With `Cc1nc(C)c(C)nc1C`, the Potency entry in test [1] and in test [2] was “inactive” throughout.
`NC(=S)Nc1cccc2ccccc12`: in test [1], the viability change, negative = cytotoxic was 19.4% [at 8.39 µM]. Also, the activity change, negative = cytotoxicity in test [2] was -4.32% [at 8.39 µM].
Turning to `C=CCCCCCCCCC(=O)O`, the Potency result in test [1] and in test [2] was “inactive” each time.
For `CC(=O)C(C)C`, the Potency entry in test [1] and in test [2] was “inactive” throughout.
`C[C@@H]1O[C@@H](OC[C@H]2O[C@@H](Oc3c(-c4ccc(O)c(O)c4)oc4cc(O)cc(O)c4c3=O)[C@H](O)[C@@H](O)[C@@H]2O)[C@H](O)[C@H](O)[C@H]1O`: the Potency result in test [1] and in test [2] was “inactive” throughout.
For the molecule `O=C(O)CN(CCCN(CC(=O)O)CC(=O)O)CC(=O)O`, in test [1], the viability change, negative = cytotoxic is 0.188% [at 18.9 µM]. Besides, the activity change, negative = cytotoxicity in test [2] is -8.11% [at 18.9 µM].
For `CCCCN(CCCC)C(=S)SSC(=S)N(CCCC)CCCC`, the Potency entry in test [1] and in test [2] was “inactive” in each case.
`CC1=C(O)C(=O)C(C)O1` (configuration not stated): the Potency entry in test [1] and in test [2] was “inactive” throughout.
Turning to `CCCCC=O`, the Potency result in test [1] and in test [2] was “inactive” each time.
Take `NC(=O)c1ccccc1[N+](=O)[O-]`: the Potency result in test [1] and in test [2] was “inactive” each time.
